Data published in publication PMC4336329 (PLoS ONE, 2015).
Among all 310,000 compounds or so, about 14,000 (4.5%) showed an effect of 50% or more. Effects have a minus sign here. For the sample, strong results were picked, then their nearest neighbours and some compounds at random.

These compounds were tested against human ether-à-go-go-related gene (hERG) potassium channel (human, UniProt Q12809) (assay: primary screen, population patch clamp on CHO cells stably expressing hERG; higher = less effect of the substance).
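Also: peak tail current of the secondary pulse compared with the same well before compound.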

Sequence of human ether-à-go-go-related gene (hERG) potassium channel (Q12809 whole entry, looked up): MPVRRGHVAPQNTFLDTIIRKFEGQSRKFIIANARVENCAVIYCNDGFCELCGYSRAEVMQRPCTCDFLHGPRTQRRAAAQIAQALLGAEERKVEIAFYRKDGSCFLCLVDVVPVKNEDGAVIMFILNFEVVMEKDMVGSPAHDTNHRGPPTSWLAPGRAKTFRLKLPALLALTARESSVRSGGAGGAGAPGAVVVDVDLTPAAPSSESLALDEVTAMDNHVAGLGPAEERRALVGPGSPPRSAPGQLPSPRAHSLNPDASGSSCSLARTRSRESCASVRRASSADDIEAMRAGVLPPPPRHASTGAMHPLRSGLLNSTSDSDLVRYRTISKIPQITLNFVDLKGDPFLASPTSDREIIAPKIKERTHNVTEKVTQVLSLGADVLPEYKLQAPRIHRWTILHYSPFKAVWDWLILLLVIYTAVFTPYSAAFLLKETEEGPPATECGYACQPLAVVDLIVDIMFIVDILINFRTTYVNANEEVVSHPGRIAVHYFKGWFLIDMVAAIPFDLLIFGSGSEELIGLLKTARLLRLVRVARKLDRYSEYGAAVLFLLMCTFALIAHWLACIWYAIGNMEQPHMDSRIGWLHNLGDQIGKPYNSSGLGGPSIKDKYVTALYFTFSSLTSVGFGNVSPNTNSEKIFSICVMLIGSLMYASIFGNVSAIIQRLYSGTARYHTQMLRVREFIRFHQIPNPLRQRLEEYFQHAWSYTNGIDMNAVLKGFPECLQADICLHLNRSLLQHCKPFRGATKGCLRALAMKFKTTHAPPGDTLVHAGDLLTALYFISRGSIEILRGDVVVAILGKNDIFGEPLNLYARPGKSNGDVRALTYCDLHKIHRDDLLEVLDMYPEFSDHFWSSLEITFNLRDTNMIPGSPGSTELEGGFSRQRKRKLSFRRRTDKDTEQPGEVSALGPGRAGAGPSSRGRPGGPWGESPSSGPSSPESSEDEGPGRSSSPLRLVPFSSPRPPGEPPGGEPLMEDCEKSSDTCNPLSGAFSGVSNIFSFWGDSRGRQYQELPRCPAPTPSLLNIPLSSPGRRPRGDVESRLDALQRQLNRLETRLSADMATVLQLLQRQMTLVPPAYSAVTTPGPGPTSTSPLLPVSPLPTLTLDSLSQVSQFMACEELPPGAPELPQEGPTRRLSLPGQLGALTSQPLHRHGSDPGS

Structure (SMILES) | hERG current change (%, negative = inhibition) at 10uM [%]
COc1ccc(NC(=O)C(=O)NNC(=O)C(C)Oc2ccc(Cl)cc2Cl)cc1 (centres unmarked) | 19
COC(=O)c1ccc(C)c(NC(=O)CN2C(=O)c3ccccc3S2(=O)=O)c1 | 6.46
c1cc2c3c(cccc3c1)C(N1CCOCC1)=N2 | -31
COc1ccc(-c2cc(=O)oc3c(C)c(OC(C)C(=O)Nc4ccc(CN5CCOCC5)cc4)ccc23)cc1 (centres unmarked) | -5.78
COc1ccc(OCc2cc(C(=O)NC(C)Cc3cnccn3)no2)c(Cl)c1 (centres unmarked) | -4.5
COc1ccc(S(=O)(=O)N2CCOCC2)cc1NC(=O)CSc1cccc[n+]1[O-] | -3
O=C(Cn1cc(C(=O)COc2ccccc2)c2ccccc21)NCc1ccco1 | -0.105
CCN1CCN(c2ccc(N3CCN(S(=O)(=O)c4ccc(C)c([N+](=O)[O-])c4)CC3)nn2)CC1 | -56.6
CCC1CCCCN1CCCNC(=O)c1csc2c1CCCCC2 (centres unmarked) | -56.7
CC(=O)Nc1nc(N)n(-c2ccccc2)n1 | 3.2
Cc1ccc(C(=O)OCC(=O)Nc2ccc(F)c(Cl)c2)o1 | 17
Cc1cc(C)cc(OC(=O)CCN2C(=O)c3ccccc3C2=O)c1 | -3.19
CCN1CCN(c2ccc(S(=O)(=O)N3CCCCC3)cc2NC(=O)c2cccc(C(F)(F)F)c2)CC1 | -46.7
C[C@@H]1CC=C[C@H]2[C@H]1C(=O)N(Cc1ccccc1)[C@H]2c1ccc(-c2ccc(F)cc2)cc1F | -0.198
CCCOc1ccccc1C(=O)N(Cc1cccc(Br)c1)C1CCS(=O)(=O)C1 (centres unmarked) | -35.4
COc1ccc(C(CC(=O)N2CCCCC2)c2c(OC)cc(OC)c3c(-c4ccccc4)cc(=O)oc23)cc1 (centres unmarked) | 0.849
O=C(CN1C(=O)NC2(CCCC2)C1=O)N1CCN(c2cccc(C(F)(F)F)c2)CC1 | -24.5
COc1cc(OC)cc(-c2cc3nc(C)c(CCC(=O)NCc4ccccc4)c(C)n3n2)c1 | -33.8
Cc1cccc(NC(=O)CSc2nnc(C3CC3)n2CC2CCCO2)c1 (centres unmarked) | -14.9
CC(O)C(=O)N/N=C/c1ccccc1C(=O)O (centres unmarked) | 14
CN1CCc2c(sc(NC(=O)CS(=O)(=O)c3ccc(F)cc3)c2C(N)=O)C1.Cl | -58.8
Cc1[nH]nc(Nc2ccc(O)cc2)c1[N+](=O)[O-] | 23.6
CN1/C(=C\C=Nc2ccc3ccccc3c2)C(C)(C)c2ccccc21 | -74.8
Cc1ccc(CNC(=O)CNS(=O)(=O)c2ccc(Br)s2)cc1 | -0.279
O=C(CCC(F)(F)F)N1CCCC(CO)(CCc2ccccc2)C1 (centres unmarked) | -13.5
C(=N\Nc1nc(N2CCOCC2)nc(N2CCOCC2)n1)/c1cccnc1 | -12.1
Cc1noc(C)c1NC(=O)NCCN1CCN(Cc2ccccc2)CC1 | 13.7

Structure (SMILES) | hERG current change (%, negative = inhibition) at 10uM [%]
COCc1c(C(=O)N2CCN(Cc3ccc(C#N)cc3)CC2)oc2ccccc12 | -70.2
CCN1C(=O)c2cccc3c(S(=O)(=O)N4CCC(C)CC4)ccc1c23 | -16.8
O=C(NCCCn1ccnc1)/C(=C\c1ccc(Br)cc1)NC(=O)c1ccccc1 | -75.8
C=CCNc1nc(N2CCCC2)nc2ccccc12 | -78.3
COc1ccc(NS(=O)(=O)c2cccc(NC(=O)NC3CCCCC3)c2)cc1 | -4.21
CC(=O)N(CC1CCCO1)c1nnc(-c2cnccn2)s1 (centres unmarked) | 12.8
Nc1c(-c2cccc(Cl)c2)cnn1-c1cccc([N+](=O)[O-])c1 | -41.4
Cc1ccccc1C1CCCN(Cc2nc(CC3CC3)no2)C1 (centres unmarked) | -12.7
Cc1ccc(S(=O)(=O)N2CCN(C(=O)C3CSC4(C)CCC(=O)N34)CC2)cc1C (centres unmarked) | -13.8
CC(C)CCN1CCN(Cc2c(F)cccc2Cl)CC1CCO (centres unmarked) | -21.6
O=C1C=C(/C=C/c2ccccc2)C[C@@H](c2ccc3c(c2)OCO3)C1 | 20
Cc1ccccc1C(=O)NC1CC2CCCC(C1)N2Cc1ccc(Cl)cc1 (centres unmarked) | -71
O=C(CCCCCn1c(SCc2ccncc2)nc2ccccc2c1=O)NCc1ccco1 | -86
CCOc1ccc(-n2c(=O)cc(N3CCN(c4ccc(F)cc4)CC3)[nH]c2=O)cc1 | 9.15
CN(C1CCCCC1)S(=O)(=O)c1ccc2c(c1)c(=O)c(C(=O)NCCCN1CCCC1)cn2C | -25.6
O=C(NC1CCCCC1)C(c1ccc(F)cc1)N(CCN1CCOCC1)C(=O)c1ccc(-c2ccccc2)[nH]1 (centres unmarked) | 24.4
S=c1[nH]nc(Nc2cccc3ccccc23)s1 | 16.3
CCCS(=O)(=O)N1CCCC(C(=O)NCCCN2CCN(c3ccc(F)cc3)CC2)C1 (centres unmarked) | -59.5
CCc1nn(CCCC(=O)N2CCc3ccccc3C2)c(=O)c2cc3occc3n12 | -29
O=c1ccc(/C=C/c2ccccc2)nn1Cc1ccc(Cl)cc1Cl | 8.47
O=C(Nc1cccc2ccccc12)/C(=C/c1ccc([N+](=O)[O-])cc1)NC(=O)c1ccccc1 | -55.6
O=C(Nc1ccc(Br)c(C(F)(F)F)c1)c1ccccc1 | 27.3
Cc1ccc(C(=O)Nc2nc3ccccc3c(=O)s2)cc1 | 15.9
COc1ccc(/C=C/C(=O)OCC(=O)c2ccc3c(c2)NC(=O)CO3)c(OC)c1 | 1.6
COc1cccc(SCC2CSc3nc4ccccc4c(=O)n32)c1 (centres unmarked) | -22.3
NS(=O)(=O)c1cccc(C(=O)NC2CCSc3ccccc32)c1 (centres unmarked) | 7.91
